Measurements from PubChem BioAssay AID2825 (Sanford-Burnham Center for Chemical Genomics, 2010).
Out of some 330,000 compounds screened, about 1,300 (0.39%) were called active. Only a selection was taken, and actives are over-represented in it overall. Unmarked numbers belong to inactive results.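 Rule for the calls: active = inhibition of 50% or more; inactive = inhibition below 50%.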

Experiment: blockers of yeast NLRP3/ASC/caspase-1 reporter – luminescence, uHTS, primary screen (AID 2825);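 note: plate controls were induced DMSO wells for no effect and uninduced yeast grown without galactose for full effect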
Conditions: Yeast reconstituted NLRP3/ASC/caspase-1, beta-gal luminescence, 24 h; at 10 µM; hits give high values

SMILES | inhibition
Oc1ccc(Br)cc1/C=N/Nc1ccccn1 | 51.7% (active)
CN(C)c1ccnc2sc(C(=O)c3ccccc3)c(N)c12 | 64.4% (active)
Fc1ccc2cnc(-c3ccccc3)cc2c1 | 34.3%
CCc1cc(C(=O)Nc2nnc(C3CC3)s2)sc1C | 52% (active)
CC(OC(=O)c1cc2ccccc2[nH]1)C(=O)N(C)c1ccccc1 (stereo not given) | -0.144%
COC(=O)c1ccc(S(=O)(=O)N(CCO)Cc2ccccc2)n1C | 4.79%
C=CCn1c(=O)c(C(=O)Nc2ncccc2O)c(O)c2ccccc21 | 22.7%
COc1cc(OC)cc(C(=O)Nc2ccc(-c3nc4ccccc4o3)c(O)c2)c1 | 10.3%
CCN(CC)C(=O)CSc1ncnc2c1cnn2-c1ccccc1 | 35.5%
N#Cc1nc(COc2ccc(Cl)cc2)oc1N1CCCC1 | 55.6% (active)
O=[N+]([O-])c1cccc(/C=N/Nc2ncc(Br)cn2)c1 | 68.1% (active)
CCOC(=O)C1CCN(Cc2c(C(=O)N3CCOCC3)nc3c(C)cccn23)CC1 | 9.59%
CCCSc1nc2sc3c(c2c(=O)n1-c1ccc(OC)cc1)CCN(C)C3 | 18.1%
COc1cc(C(=O)N2CCN(C)CC2)cc(OC)c1OC | 9.48%
O=C(CSc1nnc2c(n1)[nH]c1ccccc12)NC1CCCCC1 | 18.6%
COc1ccc(NC(=O)CN(C)C(=O)Cc2coc3cc(C)c(C)cc23)cc1 | 17.5%
CN(C)/C=C1/Nc2ccccc2C1=O | 12%
COc1cccc(C(=O)NC(=O)Nc2nc(C)cc(C(F)(F)F)n2)c1 | 6.49%
COc1ccccc1C(=O)COC(=O)CSCC(=O)Nc1cc(C)on1 | 15.5%
CC(C)NS(=O)(=O)c1ccc(OCC(=O)NC2CCCCCC2)cc1 | 10.4%
CC(NCc1nc2ccccc2n1C)C12CC3CC(CC(C3)C1)C2 (stereo not given) | 30%
Cc1c(C(=O)Nc2ccccn2)oc2ccc(Br)cc12 | 28.4%

SMILES | inhibition
COCCCNCCOCCOc1ccc(Cl)cc1Br | 3.7%
O=C(Nc1nnc(C2CC2)s1)c1ccccn1 | 7.63%
O=C(NC(=S)Nc1ncccn1)c1ccccc1Br | 6.12%
Cc1ccccc1C(=O)NC(=S)NC1CC1 | -9.47%
C/C(=N/OC(=O)c1ccc(Br)cc1)c1ccc(C)cc1 | 25.5%
Cc1cc(C(=O)Nc2nnc(C3CC3)s2)c(C)s1 | 47.8%
O=C(NNC(=O)c1ccco1)Nc1ccccc1 | 8.53%
COc1ccccc1OCc1nc2ccccc2s1 | 59.6% (active)
CC(C)n1c(-c2cccs2)nc2ccccc21 | 19%
N#Cc1nc(Cc2cccc3ccccc23)oc1NCc1ccc2c(c1)OCO2 | 2.2%
COc1ccc(CNC(=O)COC(=O)/C=C/c2ccc(S(=O)(=O)N3CCOCC3)cc2)cc1 | -4.76%
Cc1[nH]c(=O)c(C(=O)/C=C/c2ccccc2)c2c1CCCC2 | 28.3%
Cc1cccc(N=C2SC(C)CN2C(=O)CN2C(=O)NC3(CCCC3)C2=O)c1 (stereo not given) | -3.71%
O=C(COC(=O)CCc1c[nH]c(=O)[nH]1)Nc1ccccc1Cl | -10.9%
O=C(Nc1ccccc1Cl)/C(Cl)=C(\Cl)S(=O)c1ccccc1 (stereo not given) | 67.4% (active)
O=C(CSc1ncnc2c1oc1ccccc12)NC1CCCC1 | 52% (active)
COc1ccc(-c2n[nH]c3c2CN(C(=O)c2ccc(F)cc2)CC3)cc1 | 19%
Cc1ccc(OCc2nc3ccccc3n2C)cc1 | 62.3% (active)
COc1ccccc1C(=O)Nc1ccc(NC(=O)c2ccco2)c(C)c1 | 50.8% (active)
Cc1csc(NC(=S)Nc2cccc(Cl)c2)n1 | 53.8% (active)
O=C(CC(O)(C(F)(F)F)C(F)(F)F)Nc1ccc(Cl)c(Cl)c1 | 78.6% (active)
O=c1[nH]oc(O)c1-c1ncc(C(F)(F)F)cc1Cl | 6.26%

SMILES | inhibition
CC(C)Sc1ncnc2c1cnn2-c1ccccc1 | 50.5% (active)
Cc1nc2sc(C(c3ccco3)N3CCC4(CC3)OCCO4)c(O)n2n1 (stereo not given) | 13.3%
CC(C)NC(=S)NN=C1CCCCCCCCCCC1 | 26.8%
O=C(Nc1ccc(S(=O)(=O)N2CCCCC2)cc1)C1CCN(C(=O)c2ccc(F)cc2)CC1 | 8.87%
CC[C@@H](C)[C@H](NC(=O)CCc1c(C)c2cc3c4c(oc3c(C)c2oc1=O)CCCC4)C(=O)O | 17.7%
Cc1cc(NC(=O)c2ccc(F)cc2)ccc1NC(=O)c1ccco1 | 12.3%
O=C1CSC(=S)N1c1ccc(Cl)c(Cl)c1 | 41.8%
Cc1nc2ccccc2nc1N/N=C/c1ccc(O)cc1O | 2.73%
O=C(c1[nH]ncc1-c1ccc(Cl)cc1)C1CO1 (stereo not given) | 2.92%
CC(=O)NC(CC(=O)Nc1ccc(S(=O)(=O)N2CCOCC2)cc1)c1ccccc1 (stereo not given) | 8.22%
CCOc1ccc(N2C(=O)CSC2=NC#N)cc1 | 11.9%
CCCc1nc2c(c(=O)c3ccccc3n2C)c(=O)n1C1CCCCCC1 | 64.7% (active)
COc1cc(OC)cc(-c2cc3nc(C4CCN(C(=O)OC(C)(C)C)CC4)cc(=O)n3[nH]2)c1 | 18.1%
Cc1ccc(-n2cnc3ncnc(-c4ccccc4)c32)cc1 | 7.02%
COc1ccc(S(=O)(=O)NCc2cccnc2)cc1NC(=O)c1ccc(C)cc1 | 9.95%
COCCNc1cc(-c2ccccc2)nc2cc(-c3cccc(F)c3)nn12 | 32.2%
C#CCN1CC(C)/C(=N/O)CC1C (stereo not given) | 8.21%
CC(Sc1ncnc2c1cnn2-c1ccccc1)C(=O)Nc1ccc(N2CCOCC2)cc1 (stereo not given) | 8.39%
O=C(CSc1ccc(-c2ccccn2)nn1)Nc1ccccc1 | 25.6%
CCOC(=O)C1CCN(C(=O)CC2C(=O)N(Cc3ccccc3)C(C)c3nc4ccccc4n32)CC1 (stereo not given) | -3.2%
CC(NC(=O)COC(=O)CCC(=O)c1ccc(Cl)cc1)c1ccccc1 (stereo not given) | 6.94%
